Experimental data taken from PubChem BioAssay AID2690 (NMMLSC, 2010).
In all, about 330,000 compounds went through this assay and about 590 (0.18%) were called active. The list comes from a sample in which actives are over-represented; it also holds similar structures and randomly drawn compounds. A number with no mark means an inactive call.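 How the source made its calls: active means superoxide response under a set limit, about three screen SD below normal (cut at about 65% in these data); inactive means the rest.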

Experiment: yeast aging ROS inhibitors as calorie-restriction mimetics – HTS, primary screen (AID 2690);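 further: yeast aged for seven days with compound at 30 °C before DHE staining; 100% = average MFI of all compound-treated wells on the plate with controls excluded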
Details: S. cerevisiae aged cells, superoxide DHE fluorescence; at 10 µM; active compounds read low

Row | Structure (SMILES) | superoxide response (% of plate mean)
1 | O=c1o[nH]c(-c2ccccc2)c1N=Nc1c(F)cccc1Cl | 105%
2 | O=C(CCc1ccccc1)Nc1ccc(NC(=O)C2CCCCC2)nc1 | 91.3%
3 | NC(=O)Cc1ccc2c(c1)[nH]c1ccccc12 | 40.8% (active)
4 | COC(=O)c1ccc(NC(=S)Nc2cccc(C)n2)cc1 | 105%
5 | C=C(C)CNC(=O)c1ccc(OC2CCN(C(=O)COC)CC2)cc1 | 103%
6 | CCCCOC(=O)Nc1sc2nc(C)cc(C)c2c1-n1cccc1 | 113%
7 | COc1ccccc1C(=O)N1CCNC(=O)C1CC(=O)Nc1ccc(Cl)cc1 (centres undefined) | 103%
8 | COc1cccc(NC(=O)[C@H](Cc2c[nH]c3ccccc23)NC(=O)[C@@H]2Cc3ccccc3CN2)c1 | 113%
9 | CCc1ccccc1NC(=O)NCCN1CCCCC1 | 92.8%
10 | COc1ccc(-c2nonc2NC(=O)c2oc3ccc(F)cc3c2C)cc1OC | 80.1%
11 | CCn1cc(C(=O)NCCO)c(=O)c2cc(F)c(N3CCN(C)CC3)cc21 | 99.8%
12 | CCN(CC)S(=O)(=O)c1cc([N+](=O)[O-])ccc1NNC(=O)Nc1ccccc1 | 101%
13 | COCCC(=O)N1CCC(Oc2ccc(C(=O)NCc3ccon3)cc2)CC1 | 92%
14 | COc1ccccc1C(=O)Nc1ccnn1C1CCN(Cc2cnn(C)c2)CC1 | 92%
15 | Cc1ccccc1N1CCN(S(=O)(=O)c2ccc3ccccc3c2)CC1 | 95.3%
16 | O=C(NCC1CCN(Cc2ccccc2Cl)CC1)Nc1cccc(Cl)c1 | 103%
17 | O=C(NCc1ccc(F)cc1)C1CCC(CNc2c(N3CCOCC3)c(=O)c2=O)CC1 (centres undefined) | 96.9%
18 | C/C(=N\NS(=O)(=O)c1cccc([N+](=O)[O-])c1)c1cc2ccccc2o1 | 107%
19 | C=CCNC(=S)/N=c1/ccccn1Cc1ccccc1 | 102%
20 | Cc1cc(C)cc(NC(=O)COC(=O)c2cc(C)oc2C)c1 | 95.1%
21 | O=C(NC(=S)Nc1ccccc1N1CCCCC1)c1ccc(F)cc1 | 98.2%
22 | COc1ccc2c(c1)OC(O)(C(F)(F)C(F)F)CC2=O (centres undefined) | 82.7%
23 | OC(c1nc2ccc(F)cc2[nH]1)C(O)c1nc2ccc(F)cc2[nH]1 (centres undefined) | 103%
24 | CC(=O)C[C@@H](O)CC(=O)[C@H]1OC(=O)CCCCCCc2ccccc21 | 62.5% (active)
25 | C#CCO[C@@H]1C[C@H](n2cnc3c(=O)[nH]c(NC(=O)C(C)C)nc32)O[C@@H]1CO | 101%

Row | Structure (SMILES) | superoxide response (% of plate mean)
26 | CCc1noc(C)c1C(=O)Oc1ccc(N(C)S(=O)(=O)c2ccc(C)c(C)c2)cc1 | 103%
27 | O=C(Nc1ccc(Cl)c(Cl)c1)c1ccccc1NC(=O)C1CC=CCC1C(=O)O (centres undefined) | 128%
28 | CN1CCN(CC(=O)C23CC4CC(CC(C4)C2)C3)CC1 | 101%
29 | Cc1cc(CNC(=O)C2CCC(=O)N(CCc3ccc(Cl)cc3)C2)no1 (centres undefined) | 101%
30 | CCOc1c(N2CCCCC2)c(=O)c1=O | 105%
31 | Clc1ccc2nc(CSc3ccccc3)cn2c1 | 99.1%
32 | OC(c1nc2ccccc2[nH]1)C(O)C(O)C(O)c1nc2ccccc2[nH]1 (centres undefined) | 59.9% (active)
33 | O=C1NC(=Nc2ccc(Cl)cc2)SC1Cc1cccc(Cl)c1Cl (centres undefined) | 121%
34 | O=C(COC(=O)CCCNC(=O)c1ccc(Cl)cc1)Nc1cc(Cl)ccc1Cl | 98.1%
35 | COc1cc(N2C(=O)c3ccccc3C2=O)c(Cl)cc1C(=O)OCC(=O)N1CCOCC1 | 106%
36 | Cc1ccc(C(=O)OCC(=O)NC(=O)Cc2ccccc2)c(O)c1 | 110%
37 | O=C(Nc1ccc(Br)cn1)c1ccc([N+](=O)[O-])cc1Cl | 64.7% (active)
38 | CC1CC(C)CN(C(=O)CSc2ccsc2[N+](=O)[O-])C1 (centres undefined) | 155%
39 | COc1ccc(C(CCNCc2ccccc2F)c2ccc(F)cc2)cc1 (centres undefined) | 97%
40 | COc1ccc(-c2cc(C(=O)N(C)Cc3ccc(OC)c(OC)c3OC)c3ccccc3n2)cc1OC | 96.5%
41 | Cc1cccc2[nH]c(CN(C)C(=O)C3CCC(=O)N(CCc4ccccc4)C3)nc12 (centres undefined) | 102%
42 | CC(C)(C)NC(=O)c1cccc(NC(=O)Cc2ccc(Br)cc2)c1 | 91.5%
43 | CC(=O)c1ccc(N2CCN(S(=O)(=O)c3ccc4c(c3)CC(=O)N4C)CC2)cc1 | 97.6%
44 | CCC1(CC)C(=O)C2=C3C1[C@H](C(=O)OC)C=C(C(=O)OC)C[C@H]3[C@H]1C(=O)N(Cc3ccccc3)C(=O)[C@H]1[C@H]2C (some centres undefined) | 107%
45 | CCOC(=O)C1=CN(Cc2ccc(Br)cc2)S(=O)(=O)N(C)C1C (centres undefined) | 105%
46 | O=C(Oc1c(-c2ccco2)oc2ccccc2c1=O)c1cccnc1 | 104%
47 | CC[C@]12c3[nH]c4cc(CCC(=O)N(C)C)ccc4c3CCN1C(=O)[C@@H](CC(=O)NCC13CC4CC(CC(C4)C1)C3)C[C@@H]2C(=O)N1CCN(C(=O)C2CC2)CC1 | 120%
48 | CCCC(NC(=O)c1ccco1)c1nc2ccccc2[nH]1 (centres undefined) | 103%
49 | Cc1cc(NS(=O)(=O)c2ccc(NC(=O)c3cccc(OC(F)F)c3)cc2)nc(C)n1 | 103%
